Results filed as inconclusive are left out. Calls of active or inactive are those of the source. The call rests on the fitted dose curve; in most records, active means well fitted curve in the direction sought with a large enough effect; inconclusive means small, poorly fitted or top-dose-only effect, or another doubt; inactive means no such curve, though single readings can be large; an effect the other way counts as inactive or inconclusive.
Legend:
HaCat = assay: Cytotoxic Profiling of Annotated Libraries Using Quantitative High-Throughput Screening (AID 1296008); settings: Five cell lines viability, CellTiter-Glo ATP luminescence, 48-72 h; max response: active compounds read low; further: nearly all actives have a fitted effect of over 60% in size
Summary of the method: (§1)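 Compounds were pin-transferred onto cells and incubated 48 or 72 hr at 37 degree Celsius, 95% humidity. CellTiter-Glo was added, plates sat 10 min at room temperature, then ATP-coupled luminescence was imaged as the viability read-out.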

NIH3T3 [1] = assay: as above; settings: Five cell lines viability, CellTiter-Glo ATP luminescence, 48-72 h; max response: active compounds read low
Summary of the method: as §1

MCC-13 = assay: qHTS assay to identify novel small-molecules to repurpose for Merkel cell carcinoma treatment (AID 1296009); settings: MCC and control cell lines, CellTiter-Glo viability, 72 h; series mostly up to 46 µM; further: nearly all actives have a fitted effect of over 60% in size
Summary of the method: (§2)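 qHTS format: cells treated with library compounds in DMSO across 8 (NPC) or 11 (MIPE) concentrations. Readout after 72 hr at 37 degree celsius was CellTiter-Glo luminescence.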

MCC-26 = assay: as above; settings: MCC and control cell lines, CellTiter-Glo viability, 72 h; series mostly up to 46 µM
Summary of the method: as §2

MKL-1 = assay: as above; settings: MCC and control cell lines, CellTiter-Glo viability, 72 h; series mostly up to 46 µM
Summary of the method: as §2

MKL-2 = assay: as above; settings: MCC and control cell lines, CellTiter-Glo viability, 72 h; series mostly up to 46 µM
Summary of the method: as §2

NIH3T3 [2] = assay: as above; settings: MCC and control cell lines, CellTiter-Glo viability, 72 h; at 44.8 µM (top of the series) unless noted
Summary of the method: as §2

UISO = assay: as above; settings: MCC and control cell lines, CellTiter-Glo viability, 72 h; series mostly up to 46 µM
Summary of the method: as §2

WaGa = assay: as above; settings: MCC and control cell lines, CellTiter-Glo viability, 72 h; series mostly up to 46 µM
Summary of the method: as §2

C33A = assay: Primary qHTS to identify gynecologic anti-cancer compounds using libraries of approved drugs and bioactive compounds (AID 1345084); settings: Gynecologic cancer cell panel viability, ATPlite luminescence, 48 h; series mostly up to 57.5 µM; further: nearly all actives have a fitted effect of over 55% in size
Summary of the method: (§3)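 Cytotoxicity screen measuring ATP content by luciferase luminescence. Each compound is applied at five concentrations for 48 h at 37 C with 5% CO2.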

CAOV3 = assay: as above; settings: Gynecologic cancer cell panel viability, ATPlite luminescence, 48 h; series mostly up to 57.5 µM
Summary of the method: as §3

CASKI = assay: as above; settings: Gynecologic cancer cell panel viability, ATPlite luminescence, 48 h; series mostly up to 57.5 µM
Summary of the method: as §3

Es-2 = assay: as above; settings: Gynecologic cancer cell panel viability, ATPlite luminescence, 48 h; series mostly up to 57.5 µM
Summary of the method: as §3

HeLa = assay: as above; settings: Gynecologic cancer cell panel viability, ATPlite luminescence, 48 h; series mostly up to 57.5 µM
Summary of the method: as §3

Hek293T [3] = assay: as above; settings: Gynecologic cancer cell panel viability, ATPlite luminescence, 48 h, control line for the selectivity index; series mostly up to 57.5 µM
Summary of the method: as §3

JEG-3 = assay: as above; settings: Gynecologic cancer cell panel viability, ATPlite luminescence, 48 h; series mostly up to 57.5 µM
Summary of the method: as §3

OV90 = assay: as above; settings: Gynecologic cancer cell panel viability, ATPlite luminescence, 48 h; series mostly up to 57.5 µM
Summary of the method: as §3

HEK293T [4] = assay: qHTS assay to identify novel small-molecules to repurpose for Merkel cell carcinoma treatment (AID 1296009); settings: MCC and control cell lines, CellTiter-Glo viability, 72 h; at 44.8 µM (top of the series) unless noted; further: nearly all actives have a fitted effect of over 60% in size
Summary of the method: as §2
On the % scale 0 is the no-effect control and ±100 the full control effect.

CCOC(=O)CN1CCCC1=O
inactive: max response (HaCat) -7.15% | outcome (NIH3T3 [1]) | Potency (MCC-13) | Potency (MCC-26) | Potency (MKL-1) | Potency (MKL-2) | outcome (NIH3T3 [2]) | Potency (UISO) | Potency (WaGa) | Potency (C33A) | Potency (CAOV3) | Potency (CASKI) | Potency (Es-2) | Potency (HeLa) | Potency (Hek293T [3]) | Potency (JEG-3) | Potency (OV90)

CC(C)NCCCC1(C(N)=O)c2ccccc2-c2ccccc21
inactive: max response (HaCat) 4.87% | max response (NIH3T3 [1]) -1.37% | Potency (MCC-13) | Potency (MCC-26) | Potency (MKL-1) | Potency (MKL-2) | Potency (UISO) | Potency (WaGa) | Potency (C33A) | Potency (CAOV3) | Potency (CASKI) | Potency (Es-2) | Potency (HeLa) | Potency (Hek293T [3]) | Potency (JEG-3) | Potency (OV90)

CSCC[C@H](NC(=O)[C@H](Cc1c[nH]c2ccccc12)NC(=O)CCNC(=O)OC(C)(C)C)C(=O)N[C@@H](CC(=O)O)C(=O)N[C@@H](Cc1ccccc1)C(N)=O
inactive: max response (HaCat) -2.67% | outcome (NIH3T3 [1]) | Potency (MCC-13) | Potency (MCC-26) | Potency (MKL-1) | Potency (MKL-2) | outcome (NIH3T3 [2]) | Potency (UISO) | Potency (WaGa) | Potency (C33A) | Potency (CAOV3) | Potency (CASKI) | Potency (Es-2) | Potency (HeLa) | Potency (Hek293T [3]) | Potency (JEG-3) | Potency (OV90)

CN(C)CCCOC1(Cc2ccccc2)CCCCCC1
inactive: max response (HaCat) -13.3% | max response (NIH3T3 [1]) 0.545% | outcome (HEK293T [4]) | Potency (MCC-13) | Potency (MCC-26) | Potency (MKL-1) | Potency (MKL-2) | Potency (UISO) | Potency (WaGa) | Potency (C33A) | Potency (CAOV3) | Potency (CASKI) | Potency (Es-2) | Potency (HeLa) | Potency (Hek293T [3]) | Potency (JEG-3)

C#Cc1ccc(-c2ccccc2F)cc1
inactive: max response (HaCat) 3.65% | outcome (NIH3T3 [1]) | Potency (MCC-13) | Potency (MCC-26) | Potency (MKL-1) | Potency (MKL-2) | outcome (NIH3T3 [2]) | Potency (UISO) | Potency (WaGa) | Potency (C33A) | Potency (CAOV3) | Potency (CASKI) | Potency (Es-2) | Potency (HeLa) | Potency (Hek293T [3]) | Potency (JEG-3) | Potency (OV90)

CCC(CN)=C(c1ccccc1)c1ccccc1
inactive: max response (HaCat) 1.4% | outcome (NIH3T3 [1]) | Potency (MCC-13) | Potency (MCC-26) | Potency (MKL-1) | Potency (MKL-2) | outcome (NIH3T3 [2]) | Potency (UISO) | Potency (WaGa) | Potency (C33A) | Potency (CAOV3) | Potency (CASKI) | Potency (Es-2) | Potency (HeLa) | Potency (Hek293T [3]) | Potency (JEG-3)

C#CC(C)(CC)OC(=O)c1ccccc1C(=O)O (stereo unspecified)
inactive: max response (HaCat) -2.23% | outcome (NIH3T3 [1]) | Potency (MCC-13) | Potency (MCC-26) | Potency (MKL-1) | Potency (MKL-2) | outcome (NIH3T3 [2]) | Potency (UISO) | Potency (WaGa) | Potency (C33A) | Potency (CAOV3) | Potency (CASKI) | Potency (Es-2) | Potency (HeLa) | Potency (Hek293T [3]) | Potency (JEG-3) | Potency (OV90)

CCOc1c(N2CCOCC2)cnn(C)c1=O
inactive: max response (HaCat) -2.94% | max response (NIH3T3 [1]) -0.145% | outcome (HEK293T [4]) | Potency (MCC-13) | Potency (MCC-26) | Potency (MKL-1) | Potency (MKL-2) | Potency (UISO) | Potency (WaGa) | Potency (C33A) | Potency (CAOV3) | Potency (CASKI) | Potency (Es-2) | Potency (HeLa) | Potency (Hek293T [3]) | Potency (JEG-3) | Potency (OV90)

O=C(O)Cn1cnnn1
inactive: max response (HaCat) 1.64% | max response (NIH3T3 [1]) -2.11% | outcome (HEK293T [4]) | Potency (MCC-13) | Potency (MCC-26) | Potency (MKL-1) | Potency (MKL-2) | Potency (UISO) | Potency (WaGa) | Potency (C33A) | Potency (CAOV3) | Potency (CASKI) | Potency (Es-2) | Potency (HeLa) | Potency (Hek293T [3]) | Potency (JEG-3) | Potency (OV90)

O=C(O)CCCC[C@@H]1SC[C@@H]2NC(=O)N[C@@H]21
inactive: max response (HaCat) 4.46% | max response (NIH3T3 [1]) 1.46% | Potency (MCC-13) | Potency (MCC-26) | Potency (MKL-1) | Potency (MKL-2) | Potency (UISO) | Potency (WaGa) | Potency (C33A) | Potency (CAOV3) | Potency (CASKI) | Potency (Es-2) | Potency (HeLa) | Potency (Hek293T [3]) | Potency (JEG-3) | Potency (OV90)

CCOC(=O)C(=O)CCCCCCl
inactive: max response (HaCat) -12.5% | outcome (NIH3T3 [1]) | Potency (MCC-13) | Potency (MCC-26) | Potency (MKL-1) | Potency (MKL-2) | outcome (NIH3T3 [2]) | Potency (UISO) | Potency (WaGa) | Potency (C33A) | Potency (CAOV3) | Potency (CASKI) | Potency (Es-2) | Potency (HeLa) | Potency (Hek293T [3]) | Potency (JEG-3) | Potency (OV90)

CCOC(=O)Oc1ccc(CCNC(=O)[C@H](CCSC)NC(C)=O)cc1OC(=O)OCC
inactive: max response (HaCat) -20.7% | outcome (NIH3T3 [1]) | Potency (MCC-13) | Potency (MCC-26) | Potency (MKL-1) | Potency (MKL-2) | outcome (NIH3T3 [2]) | Potency (UISO) | Potency (WaGa) | Potency (C33A) | Potency (CAOV3) | Potency (CASKI) | Potency (Es-2) | Potency (HeLa) | Potency (Hek293T [3]) | Potency (JEG-3) | Potency (OV90)

Clc1ccc2c(c1)Nc1ccccc1S2
inactive: max response (HaCat) -13.4% | outcome (NIH3T3 [1]) | Potency (MCC-13) | Potency (MCC-26) | Potency (MKL-1) | Potency (MKL-2) | outcome (NIH3T3 [2]) | Potency (WaGa) | Potency (C33A) | Potency (CAOV3) | Potency (CASKI) | Potency (Es-2) | Potency (HeLa) | Potency (Hek293T [3]) | Potency (JEG-3) | Potency (OV90)

C[C@H]1C[C@H]2[C@@H]3CCC4=CC(=O)C=C[C@]4(C)[C@H]3C(=O)C[C@]2(C)[C@@]1(O)C(=O)CO
inactive: max response (HaCat) -5.83% | outcome (NIH3T3 [1]) | Potency (MCC-13) | Potency (MCC-26) | Potency (MKL-1) | Potency (MKL-2) | outcome (NIH3T3 [2]) | Potency (UISO) | Potency (WaGa) | Potency (C33A) | Potency (CASKI) | Potency (Es-2) | Potency (HeLa) | Potency (Hek293T [3]) | Potency (JEG-3)

Source: PubChem BioAssay (NCATS)
